Data as given in PubChem BioAssay AID492998 (Southern Research Specialized Biocontainment Screening …, 2010).
Hit rate of the full screen: of about 2,300 compounds, about 550 (24%) were called active. No rule for the calls is given here. Only a sample is shown. Results with a measured potency or affinity are listed apart.

Experiment: Vero E6 cell cytotoxicity, dose response, cytotoxicity control for non-replicating M. tuberculosis project, secondary assay (AID 492998)
Settings: series mostly up to 20 µM

SMILES | outcome
Cc1ccc(/C=N/NC(=O)c2ccncc2)s1 | inactive
CC(=O)N1N=C(c2ccccc2)OC1c1ccc([N+](=O)[O-])s1 (stereo not drawn) | inactive
Cc1onc(-c2ccccc2)c1C(=O)Nc1nnc(COc2ccc(Cl)cc2)s1 | inactive
O=C(N/N=C/c1ccc(Br)s1)c1ccncc1 | inactive
O=C(Nc1ccccc1)c1cc2ccccc2o1 | inactive
CN(C)Cc1ccccc1Sc1ccc(Br)cc1 | inactive
CC(C)(NO)/C(=N\O)c1ccccc1 | inactive
CCCOC(=O)c1ccc(-c2ccc(C=O)o2)cc1 | inactive
Cc1ccc2nc3c(c(N)c2c1)CCN3c1ccccc1 | inactive
C=C(C)C1Cc2c(C)nn(-c3nc(C)cc(C)n3)c2C1 (stereo not drawn) | inactive
CCc1nnc(N/N=C/c2ccc(-c3ccc([N+](=O)[O-])cc3)o2)n1N | inactive
Cc1cccc(NC(=O)COC(=O)c2cc3ccccc3oc2=O)c1 | inactive
CCOc1cccc2cc(C(=O)NCc3ccccc3)c(=N)oc12 | inactive
Cc1ccc(N=Nc2c(C)[nH]n(C(N)=S)c2=O)cc1C | inactive
O=C(c1ccc(-c2ccc([N+](=O)[O-])cc2)o1)N1CCN(S(=O)(=O)c2cccs2)CC1 | inactive
COc1cccc(NC(=O)c2ccc(-c3ccc([N+](=O)[O-])cc3)o2)c1 | inactive
COc1ccccc1C(=O)OCC(=O)Nc1ccc(Cl)cn1 | inactive
CC(C)(C)NC(=O)c1ccc(NC(=O)c2ccccc2-c2ccccc2C(=O)O)cc1 | inactive
CN1CCC(O)(c2ccc(Cl)cc2)C(C(=O)c2ccc(Cl)cc2)C1 (stereo not drawn) | inactive
N/C(=N/OC(=O)c1ccc(Cl)cc1)c1ncc([N+](=O)[O-])s1 | inactive
Cc1nc(Cl)nc(N(C)c2ccccc2)c1[N+](=O)[O-] | inactive
O=C(Cn1cc([N+](=O)[O-])nc1[N+](=O)[O-])N1CCN(c2ccccc2)CC1 | inactive
Cc1nnc(NC(=O)c2ccc3ccccc3c2)o1 | inactive
Cc1cc(C=C2C(=O)NC(=S)NC2=O)c(C)n1C1CCCC1 | inactive

SMILES | outcome
CSc1nc2ccc(NC(=O)C3CC(=O)N(Cc4ccccc4)C3)cc2s1 (stereo not drawn) | inactive
CC1CCN(CCc2nc3cc(NC(=O)COc4ccc(Cl)cc4)ccc3n2C)CC1 | inactive
NC(=S)n1[nH]c(-c2ccc([N+](=O)[O-])cc2)c(N=Nc2ccc(O)cc2)c1=O | inactive
COC(=O)c1ccc(CSc2nnc(-c3ccncc3)o2)o1 | inactive
CCOC(=O)COc1ccc(/C=C2\NC(=S)N(CC)C2=O)cc1 | inactive
FC(F)(F)c1ccc(NCCc2ccccc2)nc1 | inactive
O=C(COc1ccc(F)cc1)N/N=C/c1cccc2cccnc12 | inactive
O=C1/C(=C/c2cccs2)COc2ccccc21 | inactive
Brc1ccc(OCCCCN2CCCCC2)cc1 | inactive
Cc1occc1C(=O)N/N=C/C(Br)=C\c1ccccc1 | inactive
O=C(CN1CCCCC1)Nc1nnc(-c2ccc([N+](=O)[O-])cc2)s1 | inactive
N#Cc1nc(-c2cccs2)oc1NCCc1ccccc1 | inactive
COc1cc(N=c2ssnc2Cl)cc(OC)c1OC | inactive
O=C1Nc2cc(C(=O)NCCCN3CCOCC3)ccc2S/C1=C/c1cccc(Cl)c1 | inactive
N=c1n(CCN2CCCCC2)c2ccccc2n1CC(=O)c1ccc(Cl)c(Cl)c1 | inactive
COCCOC(=O)c1c(C)oc2ccc(OC(=O)c3ccco3)cc12 | inactive
O=C(Nc1ncc(Cc2ccccc2)s1)C1=NCCN1 | inactive
OCC#CCSc1nnc(-c2ccc(Br)cc2)o1 | inactive
CCN(CC)c1ccc2c(c1)oc(=O)c1c(Cl)cc(=O)oc12 | inactive
CN(CCOCCOc1ccc(F)cc1)Cc1ccccc1 | inactive
CCCCOC(=O)Cn1c(-c2ccccc2)nc2ccccc2c1=O | inactive
CCOC(=O)c1cc(-c2csc(COc3ccc(Cl)cc3)n2)on1 | inactive
NC(=O)C1CCN(C2CC(=O)NC2=O)CC1 (stereo not drawn) | inactive
CCC(C)n1c(=S)[nH]c2ccccc2c1=O (stereo not drawn) | inactive

SMILES | outcome
Nc1ccc2nc3c(c(Cl)c2c1)CCCC3 | inactive
O=C(CCSc1nnc(-c2ccncc2)o1)Nc1ccc(Cl)cc1 | inactive
CCC1(O)CC(c2ccccc2)=NN1C(=O)c1ccccc1F (stereo not drawn) | inactive
CCOC(=O)C(C)(C)n1nnc(-c2ccc([N+](=O)[O-])cc2)n1 | inactive
Cc1cc(=O)n2cccc(O)c2n1 | inactive
O=C(NNc1nc2cc3c(cc2s1)OCCO3)c1ccccc1 | inactive
C/C(CC(=O)Nc1ccc(N(C)C)cc1)=N\NC(=O)c1ccncc1 | inactive
NC(=O)c1cccnc1Nc1cccc(F)c1 | inactive
CN(C)CCNc1c2c(c(C#N)c3nc4ccccc4n13)CCCC2 | inactive
CN(C)CCCn1c(=O)n(C2CCCCC2)c(=O)c2c3c(sc21)CCCCC3 | inactive
COc1cc(/C=N/Nc2ccc(Cl)c(C(=O)O)c2)ccc1OC(=O)c1cccs1 | inactive
CC1=NN(C(=O)c2csc(C)c2C)C(O)(C(F)(F)F)C1 (stereo not drawn) | inactive
O=C(CCc1ccccc1F)N1CCN(c2ccccc2)CC1 | inactive
Cc1cc(/C=N\NC(=O)c2cccs2)c(C)n1-c1ccc2ncccc2c1 | inactive
O=c1cc(-c2ccccc2Cl)oc2c([N+](=O)[O-])c(O)cc(O)c12 | inactive
O=C(CCc1ccccc1)NC1C2CC3CC(C2)CC1C3 (stereo not drawn) | inactive
C/C(=N/NC(=O)c1cccc(C)c1)c1c(O)cc(C)oc1=O | inactive
C/C(=N\NC(=O)c1ccncc1)c1cc2ccccc2oc1=O | inactive
C/C(=N\NC(=O)c1cccc(Cl)c1)C1C(=O)c2ccccc2C1=O | inactive
CC1CCN(C(=O)COC(=O)c2cc3ccccc3cc2O)CC1 | inactive
O=C(NC(=S)NCCc1ccccc1)c1ccccc1 | inactive
O=C1/C(=C/C=C/c2ccccc2)Oc2c1ccc(O)c2CN1CCN(CCO)CC1 | inactive
O=C(COC(=O)C1CC2C=CC1C2)Nc1ccccc1 (stereo not drawn) | inactive
COC(=O)c1cc2c(ccc3ccccc32)oc1=O | inactive

SMILES | outcome
COc1ccc(-c2cc(=O)oc(-c3cccc(C)c3)n2)cc1 | inactive
Cc1nn(-c2ccccc2)nc1C(=O)c1c(C)[nH]n(-c2ccccc2)c1=O | inactive
O=C(OCc1c(Cl)cccc1Cl)c1ccccn1 | inactive
CCOC(=O)c1ccc(COC(=O)c2cc3ccccc3oc2=O)o1 | inactive
CC(=O)NCCOC(=O)Nc1sc(=S)n(C)c1C | inactive
CC1CCN(C(=O)C2COc3ccccc3O2)CC1 (stereo not drawn) | inactive
Cc1csc(=Nc2cccnc2)n1CC1CCCCC1 | inactive
CNC(=O)COC(=O)c1ccc(-c2nc3ccccc3s2)s1 | inactive
CC(C)N1CCc2c(sc(NC(=O)CCS(=O)(=O)c3ccccc3)c2C#N)C1 | inactive
COCCCC1CCN(Cc2nc(-c3ccccc3)no2)CC1 | inactive
CC(C)(C)c1ccc(S(=O)(=O)NNC(=O)c2cc3ccccc3[nH]2)cc1 | inactive
CC(C)(C)CC(=O)NC(=S)NCc1ccco1 | inactive
CCOC(=O)COc1cc(N)c(Cl)cc1Cl | inactive
CCn1cc(C(=O)NC(C)C23CC4CC(CC(C4)C2)C3)cn1 (stereo not drawn) | inactive
Cc1ccc(S(=O)(=O)N2CCC(C(=O)OCc3ccccc3)CC2)cc1C | inactive
COc1ccc2c([N+](=O)[O-])c(N3CCCC3)[nH]c2c1 | inactive
Cc1ccc(OCCCCn2ccnc2)c([N+](=O)[O-])c1 | inactive
Clc1ccc(-c2ccc(CNCc3ccccn3)o2)cc1 | inactive
Clc1cccc(-c2ccc(CNCc3ccccn3)o2)c1 | inactive
Fc1ccc(-c2ccc(CNCc3ccccn3)o2)cc1Cl | inactive
CCCc1cc(NCCCn2ccnc2)n2nc(C)c(-c3ccccc3)c2n1 | inactive
O=C(Oc1ccccc1)c1cc2ccccc2o1 | inactive
Cc1cc(C(=O)NNc2ccc(Cl)cc2)no1 | inactive
COc1cccc(C(=O)C2CCCN(CC3=Cc4cc(OC)ccc4OC3)C2)c1 (stereo not drawn) | inactive

SMILES | outcome
N/C(=N\OC(=O)c1cccs1)c1ccccc1 | inactive
C=CCN(CC=C)C(=O)Cc1ccc(F)cc1 | inactive
O=[N+]([O-])c1ccc(Nc2ccccc2O)c2nonc12 | inactive
Cc1ccc2[nH]c(C)c(CCNC(=O)c3cc4cc([N+](=O)[O-])ccc4oc3=O)c2c1 | inactive
CC(NC(=O)c1cc2cc(Br)ccc2oc1=N)c1ccccc1 (stereo not drawn) | inactive
CCOCCOC(=O)COc1ccc2c(-c3ccccc3)cc(=O)oc2c1 | inactive
CC1=NN(C(=O)c2ccc(C)o2)C(O)(c2ccccc2)C1 (stereo not drawn) | inactive
O=C(NC1CCCC1)c1nc2c(nnn2Cc2cccc(Cl)c2)c(=O)[nH]1 | inactive
N=c1oc2ccccc2cc1C(=O)NC1CCCCCC1 | inactive
CC(=O)c1ccc(-n2cc(-c3ccc(C(C)(C)C)cc3)[n+]3c2SCCC3)cc1 | inactive
O=C(NCC(c1cccs1)N1CCOCC1)c1cc([N+](=O)[O-])cc([N+](=O)[O-])c1 (stereo not drawn) | inactive
COc1ccc([N+](=O)[O-])c(S(=O)(=O)c2ccc(Cl)cc2)n1 | inactive
COC(=O)CCCCCN1C(=O)/C(=C\c2ccncc2)SC1=S | inactive
COc1ccc(-c2noc(-c3cc4ccccc4oc3=O)n2)cc1 | inactive
CCN(CC)c1ccc2cc(C(=O)NCc3ccc(F)cc3)c(=N)oc2c1 | inactive
O=C(Nc1nc2c(Cl)cccc2s1)c1ccc([N+](=O)[O-])o1 | inactive
O=C(Nc1ccccc1F)c1ccc(Br)o1 | inactive
Cc1ccccc1NC(=O)c1nc[nH]c1C(=O)NCc1ccccc1 | inactive
COc1ccccc1OCC(=O)N/N=C/C=C/c1ccc([N+](=O)[O-])o1 | inactive
COc1ccccc1NC(=O)c1cnc(SC)nc1 | inactive
N=c1oc2ccc(Cl)cc2cc1C(=O)NC1CCCCCC1 | inactive
COc1cc2c(cc1OC)CN(CCC(=O)c1ccc(Br)cc1)CC2 | inactive
